Data published in the supplement of paper PMC10849652.
Targets with a hit are over-represented here; the source holds about 8,800 in all. About 0.5% of all pairs of compound and target were hits.

Tests used:
Experiment in all cases: log2 fold change, soluble protein after heating vs DMSO (PISA); higher = thermal stabilisation; K562 lysate, 10 uM; active = over 0.2 and 3.5 SD of the protein, either way, in both replicates (recomputed)
[1] = compound: Cc1cn(-c2cc(NC(=O)c3ccc(C)c(Nc4nccc(-c5cccnc5)n4)c3)cc(C(F)(F)F)c2)cn1 [nilotinib]
In short: (§1)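 The values are log-two fold changes in thermal stability compared with solvent controls and come from duplicates. They were obtained by TMTpro 16plex LC-MS/MS, with channel sums equalised, on the supernatant after 21,000xg for 90 min. That supernatant came from crude K562 extract at 1 mg/mL protein treated with 10 μM compound for 30 min, heated for 3 min across 48°C-58°C, pooled and brought to 0.5% NP-40 at 4°C.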

[2] = compound: Cc1nc(Nc2n[nH]c3c2CN(C(=O)N[C@H](CN(C)C)c2ccccc2)C3(C)C)c2sccc2n1
In short: as §1

[3] = compound: Cc1nc(Nc2ncc(C(=O)Nc3c(C)cccc3Cl)s2)cc(N2CCN(CCO)CC2)n1 [dasatinib]
In short: as §1

[4] = compound: Cc1ncc(-c2ccnc(Nc3ccc(S(C)(=O)=O)cc3)n2)n1C(C)C
In short: as §1

[5] = compound: Cn1cc(-c2ccc3c(c2)CCN3C(=O)Cc2cccc(C(F)(F)F)c2)c2c(N)ncnc21
In short: as §1

[6] = compound: Cn1cc(CNCC2CCN(c3ncc(C(=O)NO)cn3)CC2)c2ccccc21 [quisinostat]
In short: as §1

[7] = compound: Cn1cncc1[C@@](N)(c1ccc(Cl)cc1)c1ccc2c(c1)c(-c1cccc(Cl)c1)cc(=O)n2C [tipifarnib]
In short: as §1

[8] = compound: NC(=O)Nc1cc(-c2cccc(F)c2)sc1C(=O)N[C@H]1CCCNC1
In short: as §1

[9] = compound: NC(=O)c1cnc(N[C@@H]2CCCC[C@@H]2N)nc1Nc1cccc(-n2nccn2)c1
In short: as §1

[10] = compound: NC1(c2ccc(-c3nc4ccn5c(=O)[nH]nc5c4cc3-c3ccccc3)cc2)CCC1
In short: as §1

[11] = compound: NCC(=O)Nc1ccc(-n2nc(C(F)(F)F)cc2-c2ccc3c(ccc4ccccc43)c2)cc1
In short: as §1

[12] = compound: O=C(CCCCCCC(=O)Nc1ccccc1)NO [vorinostat]
In short: as §1

[13] = compound: O=C(O)c1ccc2c(c1)nc(Nc1cccc(Cl)c1)c1ccncc12 [silmitasertib]
In short: as §1

[14] = compound: O=C1NC(=O)C(c2cnc3ccccn23)=C1c1cn2c3c(cc(F)cc13)CN(C(=O)N1CCCCC1)CC2
In short: as §1

[15] = compound: c1cn2cc(-c3ccc4cn[nH]c4c3)nc(Nc3ccc(N4CCOCC4)cc3)c2n1 [entospletinib]
In short: as §1

Measured: log2 fold change

RAD50 isoform 2 (UniProt Q92878)
Sequence of UniProt Q92878 (Q92878 whole entry, looked up): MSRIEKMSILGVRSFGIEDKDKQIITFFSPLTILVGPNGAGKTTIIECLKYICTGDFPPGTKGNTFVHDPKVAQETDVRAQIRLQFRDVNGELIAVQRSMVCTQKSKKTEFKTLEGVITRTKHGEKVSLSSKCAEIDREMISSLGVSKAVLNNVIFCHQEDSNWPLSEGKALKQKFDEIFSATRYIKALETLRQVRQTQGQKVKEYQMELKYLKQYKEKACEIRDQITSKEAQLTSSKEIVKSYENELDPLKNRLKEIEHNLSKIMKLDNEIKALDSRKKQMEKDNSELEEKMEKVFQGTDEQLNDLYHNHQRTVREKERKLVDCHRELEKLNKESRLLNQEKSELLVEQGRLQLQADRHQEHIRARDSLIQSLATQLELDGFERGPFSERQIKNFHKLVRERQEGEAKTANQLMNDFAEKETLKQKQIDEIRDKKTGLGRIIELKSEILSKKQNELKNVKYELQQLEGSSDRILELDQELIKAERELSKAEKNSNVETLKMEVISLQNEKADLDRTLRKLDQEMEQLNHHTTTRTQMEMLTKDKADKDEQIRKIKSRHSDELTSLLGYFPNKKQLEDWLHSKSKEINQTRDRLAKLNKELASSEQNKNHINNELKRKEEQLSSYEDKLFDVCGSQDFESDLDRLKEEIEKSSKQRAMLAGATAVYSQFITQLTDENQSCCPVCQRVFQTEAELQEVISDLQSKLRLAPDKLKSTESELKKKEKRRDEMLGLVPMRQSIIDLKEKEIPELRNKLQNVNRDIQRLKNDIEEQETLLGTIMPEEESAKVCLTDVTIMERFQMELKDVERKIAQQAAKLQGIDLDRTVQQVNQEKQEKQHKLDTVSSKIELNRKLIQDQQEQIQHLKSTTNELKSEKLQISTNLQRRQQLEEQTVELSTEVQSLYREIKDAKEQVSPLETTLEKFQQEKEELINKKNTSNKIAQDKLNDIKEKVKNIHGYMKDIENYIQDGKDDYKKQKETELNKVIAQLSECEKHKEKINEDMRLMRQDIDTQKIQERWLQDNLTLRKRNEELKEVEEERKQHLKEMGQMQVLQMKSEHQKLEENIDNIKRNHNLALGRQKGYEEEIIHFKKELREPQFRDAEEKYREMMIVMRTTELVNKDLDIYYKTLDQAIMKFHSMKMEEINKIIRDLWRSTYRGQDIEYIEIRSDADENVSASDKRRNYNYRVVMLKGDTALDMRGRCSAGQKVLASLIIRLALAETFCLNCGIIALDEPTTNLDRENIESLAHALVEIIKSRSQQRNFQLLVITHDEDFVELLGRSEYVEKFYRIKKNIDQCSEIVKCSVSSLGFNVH
inactive: [1] -0.004 | [2] 0.016 | [3] -0.042 | [4] -0.003 | [5] 0.026 | [6] -0.031 | [7] -0.02 | [8] 0.016 | [9] 0.005 | [10] 0.001 | [11] -0.005 | [13] 0.024 | [14] -0.009 | [15] -0.003
active: [12] -0.458

SCO2 (UniProt O43819)
Sequence of UniProt O43819 (O43819 whole entry, looked up): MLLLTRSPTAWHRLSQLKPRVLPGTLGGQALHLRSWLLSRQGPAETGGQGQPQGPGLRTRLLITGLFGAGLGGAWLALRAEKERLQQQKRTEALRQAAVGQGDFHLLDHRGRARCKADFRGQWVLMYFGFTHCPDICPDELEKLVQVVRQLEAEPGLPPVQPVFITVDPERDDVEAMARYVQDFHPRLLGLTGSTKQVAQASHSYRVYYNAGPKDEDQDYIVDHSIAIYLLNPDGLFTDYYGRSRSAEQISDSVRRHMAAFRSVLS
inactive: [1] 0.15 | [2] -0.283 | [3] -0.05 | [4] -0.337 | [5] 0.106 | [6] 0.007 | [7] -0.062 | [8] -0.005 | [9] 0.05 | [10] -0.1 | [11] -0.024 | [12] 0.063 | [13] -0.079 | [14] 0.017 | [15] 0.053

RPS4X (UniProt P62701)
inactive: [1] 0.01 | [2] -0.023 | [3] 0.025 | [4] -0.002 | [5] -0.003 | [6] 0.016 | [7] 0.01 | [8] -0.001 | [9] -0.034 | [10] 0.008 | [11] 0.008 | [12] 0.106 | [13] 0.028 | [14] 0.015 | [15] 0.016

SDHC (UniProt Q99643)
inactive: [1] -0.009 | [2] 0.056 | [3] -0.001 | [4] -0.006 | [5] -0.015 | [6] 0 | [7] -0.068 | [8] -0.057 | [9] -0.016 | [10] 0.028 | [11] -0.046 | [12] -0.196 | [13] 0.048 | [14] -0.071 | [15] 0.088

RPL8 (UniProt P62917)
inactive: [1] -0.005 | [2] -0.004 | [3] 0.035 | [4] -0.028 | [5] -0.013 | [7] 0.027 | [8] -0.019 | [9] -0.008 | [10] -0.006 | [11] -0.041 | [12] 0.12 | [13] 0 | [14] 0.089 | [15] -0.006
active: [6] 0.222

RPS6KB1 (UniProt P23443)
inactive: [1] -0.034 | [2] 0.077 | [3] -0.003 | [4] 0.001 | [5] 0.003 | [6] -0.049 | [7] -0.008 | [8] 0.035 | [9] -0.014 | [11] -0.049 | [13] 0.132 | [14] -0.017 | [15] -0.005
active: [10] 0.405 | [12] -0.319

RHAG (UniProt Q02094)
Sequence of UniProt Q02094 (Q02094 whole entry, looked up): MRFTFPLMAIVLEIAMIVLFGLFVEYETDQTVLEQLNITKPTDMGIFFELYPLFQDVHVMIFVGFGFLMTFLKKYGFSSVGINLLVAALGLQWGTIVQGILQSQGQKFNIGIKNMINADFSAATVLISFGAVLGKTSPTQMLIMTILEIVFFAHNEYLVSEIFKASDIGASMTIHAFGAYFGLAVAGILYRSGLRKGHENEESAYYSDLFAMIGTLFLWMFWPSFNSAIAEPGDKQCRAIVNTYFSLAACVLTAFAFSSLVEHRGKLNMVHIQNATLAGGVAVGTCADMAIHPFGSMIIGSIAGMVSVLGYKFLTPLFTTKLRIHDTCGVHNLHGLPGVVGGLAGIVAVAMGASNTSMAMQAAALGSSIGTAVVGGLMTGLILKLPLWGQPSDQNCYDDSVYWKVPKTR
inactive: [1] 0.041 | [2] -0.013 | [3] -0.029 | [4] -0.016 | [5] -0.06 | [6] -0.142 | [7] 0.011 | [8] 0.011 | [9] -0.024 | [10] -0.002 | [11] 0.031 | [12] -0.026 | [13] 0.153 | [14] 0.015 | [15] -0.03

RFC5 (UniProt P40937)
Sequence of UniProt P40937 (P40937 whole entry, looked up): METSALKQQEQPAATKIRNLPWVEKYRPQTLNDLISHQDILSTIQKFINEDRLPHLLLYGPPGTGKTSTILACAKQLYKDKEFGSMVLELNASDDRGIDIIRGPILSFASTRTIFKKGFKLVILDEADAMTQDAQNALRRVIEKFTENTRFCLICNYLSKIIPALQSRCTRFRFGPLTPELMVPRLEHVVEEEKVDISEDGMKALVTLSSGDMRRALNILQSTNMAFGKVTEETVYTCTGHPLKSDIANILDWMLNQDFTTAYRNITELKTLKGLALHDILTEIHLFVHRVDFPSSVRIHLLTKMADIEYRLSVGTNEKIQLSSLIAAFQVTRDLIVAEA
active: [12] -0.492
inactive: [1] 0.005 | [2] 0.001 | [3] -0.06 | [4] -0.005 | [5] 0.025 | [6] -0.078 | [7] -0.023 | [8] 0.074 | [9] 0.025 | [10] -0.02 | [11] 0.019 | [13] 0.031 | [14] 0.019 | [15] 0.014

RNF149 (UniProt Q8NC42)
Sequence of UniProt Q8NC42 (Q8NC42 whole entry, looked up): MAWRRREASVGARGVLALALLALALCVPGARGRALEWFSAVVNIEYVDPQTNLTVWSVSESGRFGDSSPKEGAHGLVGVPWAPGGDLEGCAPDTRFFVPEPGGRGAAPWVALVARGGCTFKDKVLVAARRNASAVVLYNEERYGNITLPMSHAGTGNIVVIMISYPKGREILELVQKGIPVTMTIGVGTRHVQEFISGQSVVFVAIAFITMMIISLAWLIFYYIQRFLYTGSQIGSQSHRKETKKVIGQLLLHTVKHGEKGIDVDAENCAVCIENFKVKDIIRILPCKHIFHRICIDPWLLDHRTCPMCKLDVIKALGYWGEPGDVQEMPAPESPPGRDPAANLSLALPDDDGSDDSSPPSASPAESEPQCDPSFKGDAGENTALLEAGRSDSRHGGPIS
inactive: [1] 0.083 | [2] 0.129 | [3] -0.019 | [4] 0.099 | [5] 0.003 | [6] -0.019 | [7] 0.087 | [8] 0.038 | [9] 0.156 | [10] -0.019 | [11] 0.036 | [12] 0.098 | [13] 0.013 | [14] 0.015

RPL37A (UniProt P61513)
inactive: [1] 0.041 | [2] 0.011 | [3] 0.095 | [4] 0.067 | [5] 0.032 | [6] 0.139 | [7] 0.008 | [8] -0.028 | [9] -0.013 | [10] -0.021 | [11] 0.028 | [12] 0.08 | [13] -0.021 | [14] 0.093 | [15] -0.005

RELN (UniProt P78509)
inactive: [1] -0.086 | [2] -0.039 | [3] -0.005 | [4] -0.047 | [5] 0.002 | [6] -0.005 | [7] -0.032 | [8] 0.042 | [9] -0.101 | [10] 0.013 | [11] 0.016 | [12] 0.088 | [13] -0.049 | [14] 0.006 | [15] -0.037

SCCPDH (UniProt Q8NBX0)
Sequence of UniProt Q8NBX0 (Q8NBX0 whole entry, looked up): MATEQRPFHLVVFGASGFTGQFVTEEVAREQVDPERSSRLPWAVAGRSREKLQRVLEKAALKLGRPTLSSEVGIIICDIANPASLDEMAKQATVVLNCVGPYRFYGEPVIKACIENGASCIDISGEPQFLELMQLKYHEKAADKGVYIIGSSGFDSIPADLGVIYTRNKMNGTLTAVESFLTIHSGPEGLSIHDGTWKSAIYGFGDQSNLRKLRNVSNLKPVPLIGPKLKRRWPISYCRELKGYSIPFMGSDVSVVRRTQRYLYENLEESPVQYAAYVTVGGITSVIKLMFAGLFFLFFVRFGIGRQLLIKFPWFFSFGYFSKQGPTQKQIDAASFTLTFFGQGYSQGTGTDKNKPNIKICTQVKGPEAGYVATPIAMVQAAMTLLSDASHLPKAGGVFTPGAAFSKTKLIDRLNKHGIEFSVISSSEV
inactive: [1] 0.12 | [2] -0.002 | [3] 0.058 | [4] 0.151 | [5] -0.019 | [6] -0.058 | [7] 0.049 | [8] -0.217 | [9] -0.081 | [10] 0.022 | [11] -0.129 | [12] 0.34 | [13] -0.19 | [14] 0.115 | [15] 0.087

RPLP0P6 (UniProt Q8NHW5)
inactive: [1] 0.01 | [2] -0.027 | [3] 0.018 | [4] 0.001 | [5] 0.026 | [6] -0.049 | [7] -0.02 | [8] 0.002 | [9] 0.005 | [10] -0.016 | [11] 0.009 | [12] 0.123 | [13] 0.004 | [14] -0.003 | [15] 0.017

RSU1 (UniProt Q15404)
inactive: [1] 0.011 | [2] -0.011 | [3] 0.007 | [4] -0.028 | [5] 0.001 | [6] 0.112 | [7] 0.016 | [8] -0.002 | [9] 0.007 | [10] 0.002 | [11] 0.018 | [12] 0.15 | [13] 0 | [14] 0.034 | [15] 0.003

RASA2 (UniProt Q15283)
active: [12] -0.275
inactive: [1] -0.049 | [2] -0.037 | [3] -0.015 | [4] 0.063 | [5] 0 | [6] -0.071 | [7] 0.018 | [8] -0.011 | [9] 0.042 | [10] -0.031 | [11] -0.007 | [13] 0.021 | [14] -0.006 | [15] 0.023

RNPS1 (UniProt Q15287)
Sequence of UniProt Q15287 (Q15287 whole entry, looked up): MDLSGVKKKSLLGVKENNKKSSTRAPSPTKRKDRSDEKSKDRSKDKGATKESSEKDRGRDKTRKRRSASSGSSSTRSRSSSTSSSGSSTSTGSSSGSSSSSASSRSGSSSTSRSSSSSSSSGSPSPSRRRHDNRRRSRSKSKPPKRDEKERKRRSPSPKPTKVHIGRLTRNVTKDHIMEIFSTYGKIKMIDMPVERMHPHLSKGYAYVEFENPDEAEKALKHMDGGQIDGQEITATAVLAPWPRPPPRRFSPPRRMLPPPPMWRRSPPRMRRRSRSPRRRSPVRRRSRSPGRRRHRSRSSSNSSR
active: [6] 0.239
inactive: [1] 0.025 | [2] -0.047 | [3] 0.044 | [4] -0.035 | [5] 0.034 | [7] -0.056 | [8] 0.029 | [9] 0.018 | [10] -0.033 | [11] -0.014 | [12] 0.02 | [13] -0.093 | [14] -0.012 | [15] 0.009

RNF123 (UniProt Q5XPI4)
Sequence of UniProt Q5XPI4 (Q5XPI4 whole entry, looked up): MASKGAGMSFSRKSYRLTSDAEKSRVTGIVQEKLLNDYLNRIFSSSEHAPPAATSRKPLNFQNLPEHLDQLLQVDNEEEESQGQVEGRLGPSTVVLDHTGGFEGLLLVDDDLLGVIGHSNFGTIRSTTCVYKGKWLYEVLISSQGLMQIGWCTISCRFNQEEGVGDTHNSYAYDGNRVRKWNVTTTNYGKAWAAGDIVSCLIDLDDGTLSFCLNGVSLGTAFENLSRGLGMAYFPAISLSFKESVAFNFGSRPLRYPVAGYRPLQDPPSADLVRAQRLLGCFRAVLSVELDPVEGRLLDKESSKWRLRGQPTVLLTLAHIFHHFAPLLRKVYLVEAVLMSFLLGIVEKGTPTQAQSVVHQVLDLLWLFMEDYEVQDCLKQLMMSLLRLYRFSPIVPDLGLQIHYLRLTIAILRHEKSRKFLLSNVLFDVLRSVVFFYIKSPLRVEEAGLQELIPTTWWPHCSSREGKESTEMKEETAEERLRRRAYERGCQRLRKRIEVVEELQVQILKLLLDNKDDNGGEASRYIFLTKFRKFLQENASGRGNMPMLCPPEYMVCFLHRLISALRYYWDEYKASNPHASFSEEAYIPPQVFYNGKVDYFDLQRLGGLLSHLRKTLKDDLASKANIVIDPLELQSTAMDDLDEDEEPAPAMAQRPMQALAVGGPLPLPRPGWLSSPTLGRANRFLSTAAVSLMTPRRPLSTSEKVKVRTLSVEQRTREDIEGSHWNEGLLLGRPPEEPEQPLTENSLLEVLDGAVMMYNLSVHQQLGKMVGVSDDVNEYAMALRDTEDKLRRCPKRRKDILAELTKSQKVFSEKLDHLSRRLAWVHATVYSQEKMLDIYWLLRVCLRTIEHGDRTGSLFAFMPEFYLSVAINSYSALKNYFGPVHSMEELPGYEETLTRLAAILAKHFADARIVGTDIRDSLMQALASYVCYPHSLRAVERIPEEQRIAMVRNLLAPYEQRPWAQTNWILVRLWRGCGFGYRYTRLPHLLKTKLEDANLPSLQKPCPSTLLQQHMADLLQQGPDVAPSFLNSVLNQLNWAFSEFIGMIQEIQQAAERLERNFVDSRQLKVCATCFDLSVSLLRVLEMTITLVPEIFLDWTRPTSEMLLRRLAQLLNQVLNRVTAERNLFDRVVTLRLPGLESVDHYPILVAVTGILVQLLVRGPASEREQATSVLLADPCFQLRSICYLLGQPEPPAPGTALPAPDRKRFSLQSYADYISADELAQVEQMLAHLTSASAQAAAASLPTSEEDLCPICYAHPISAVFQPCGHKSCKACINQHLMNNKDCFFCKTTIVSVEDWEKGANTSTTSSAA
inactive: [1] 0.012 | [2] -0.013 | [3] -0.059 | [4] 0.022 | [5] 0.054 | [6] -0.046 | [7] -0.006 | [8] 0.04 | [9] 0.019 | [10] 0.01 | [11] 0.014 | [13] -0.016 | [14] -0.002 | [15] 0
active: [12] -0.385

SCML2 (UniProt Q9UQR0)
inactive: [1] 0.042 | [2] 0.004 | [3] -0.014 | [4] -0.06 | [5] 0.027 | [6] 0.007 | [7] 0.065 | [8] 0.048 | [9] 0.012 | [10] -0.022 | [11] -0.099 | [13] 0.039 | [14] 0.037 | [15] 0.007
active: [12] -0.243

RAB8B (UniProt Q92930)
Sequence of UniProt Q92930 (Q92930 whole entry, looked up): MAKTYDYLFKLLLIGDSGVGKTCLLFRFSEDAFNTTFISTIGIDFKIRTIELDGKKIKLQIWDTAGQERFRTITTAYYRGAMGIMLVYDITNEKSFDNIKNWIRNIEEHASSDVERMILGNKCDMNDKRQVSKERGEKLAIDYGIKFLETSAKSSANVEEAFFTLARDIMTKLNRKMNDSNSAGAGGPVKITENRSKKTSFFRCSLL
inactive: [1] -0.136 | [2] -0.011 | [3] -0.038 | [4] -0.033 | [5] -0.096 | [6] -0.035 | [7] 0.075 | [8] 0.019 | [9] 0.099 | [10] 0.029 | [11] -0.022 | [12] 0.135 | [13] -0.025 | [14] 0 | [15] -0.021

RAB1B (UniProt Q9H0U4)
inactive: [1] 0.016 | [2] 0.003 | [3] -0.058 | [4] -0.029 | [5] -0.001 | [6] 0.016 | [7] -0.04 | [8] -0.052 | [9] -0.041 | [10] 0.002 | [11] 0.025 | [12] 0.186 | [13] 0.007 | [14] -0.039 | [15] -0.011

RPL36AL (UniProt Q969Q0)
active: [6] 0.329
inactive: [1] 0.034 | [2] 0.038 | [3] 0.094 | [4] 0.055 | [5] 0.04 | [7] 0.058 | [8] 0.01 | [9] -0.026 | [10] -0.009 | [11] -0.056 | [12] 0.124 | [13] 0.011 | [14] 0.131 | [15] -0.001
